Molecular target: T1, GST-Aq-NF-kB (Amphimedon queenslandica, UniProt A9Y5G7 2-389)
T1 sequence: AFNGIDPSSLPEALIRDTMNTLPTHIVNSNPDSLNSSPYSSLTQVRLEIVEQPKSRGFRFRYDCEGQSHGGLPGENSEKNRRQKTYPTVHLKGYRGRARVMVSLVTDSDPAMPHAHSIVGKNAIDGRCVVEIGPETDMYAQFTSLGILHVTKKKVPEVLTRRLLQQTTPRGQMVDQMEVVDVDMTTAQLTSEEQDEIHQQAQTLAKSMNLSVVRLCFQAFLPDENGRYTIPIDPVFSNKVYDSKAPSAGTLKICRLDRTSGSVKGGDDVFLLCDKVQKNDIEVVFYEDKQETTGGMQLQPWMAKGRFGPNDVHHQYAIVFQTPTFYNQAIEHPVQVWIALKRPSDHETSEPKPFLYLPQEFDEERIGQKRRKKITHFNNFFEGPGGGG
Test: protein-binding microarray (PBM); PBM: ~300 nM protein, 6 mM HEPES pH 7.8, 80 mM KCl, 0.5 mM EDTA, 0.5 mM EGTA, 6% glycerol, 35 ng/ul poly-dIdC, 1% milk, 1 h, room temperature; Ap Aiptasia and Nv Nematostella (sea anemones) / Co Capsaspora / Aq Amphimedon (sponge) / Dm Drosophila / Hu human; RHD is the Rel homology domain; high values mean tight binding
Conditions: dsDNA, one strand shown

Point of comparison: “CCGATTAACATCAGGCAATGCCCTGATGTTAATCGGGTCTTGATTCGCTTGACGCTGCTG”, binding signal 1.31 z-score. Against it:
- CCGATTAACATCACGGAGTTTCCTGATGTTAATCGGGTCTTGATTCGCTTGACGCTGCTG — higher, 3.34 z-score
- CCGATTAACATCACTAAATTTCCTGATGTTAATCGGGTCTTGATTCGCTTGACGCTGCTG — lower, 1.07 z-score
- CCGATTAACATCAGCAAAATTCCTGATGTTAATCGGGTCTTGATTCGCTTGACGCTGCTG — lower, 1.04 z-score
- CCGATTAACATCAGGAAACTTCCTGATGTTAATCGGGTCTTGATTCGCTTGACGCTGCTG — higher, 1.43 z-score
- CCGATTAACATCAGGAAGTTCCATGATGTTAATCGGGTCTTGATTCGCTTGACGCTGCTG — higher, 1.48 z-score
- CCGATTAACATCACGGAGAATCCTGATGTTAATCGGGTCTTGATTCGCTTGACGCTGCTG — lower, 1.18 z-score
- CCGATTAACATCAAAATTTCCGCTGATGTTAATCGGGTCTTGATTCGCTTGACGCTGCTG — higher, 1.48 z-score
- CCGATTAACATCAGGAAATATCCTGATGTTAATCGGGTCTTGATTCGCTTGACGCTGCTG — lower, 1.24 z-score
- CCGATTAACATCAAAATTTCCGTTGATGTTAATCGGGTCTTGATTCGCTTGACGCTGCTG — higher, 1.64 z-score
- CCGATTAACATCAGGAGATTCCATGATGTTAATCGGGTCTTGATTCGCTTGACGCTGCTG — higher, 1.66 z-score
- CCGATTAACATCAGAGAATTTCCTGATGTTAATCGGGTCTTGATTCGCTTGACGCTGCTG — higher, 1.55 z-score
- CCGATTAACATCAAGGAAGTTCCTGATGTTAATCGGGTCTTGATTCGCTTGACGCTGCTG — higher, 2.07 z-score
- CCGATTAACATCACGGCAAGTCCTGATGTTAATCGGGTCTTGATTCGCTTGACGCTGCTG — higher, 1.46 z-score
